Measured values reported in PubChem BioAssay (NCATS).
Several values for one entry are separate records, joined by “and”; a condition that tells them apart may be missing. Equal entries are not always repeated. Records with an inconclusive call do not appear. Entries that show only a call come without a potency. Unmarked numbers belong to inactive results. Activity calls are given as the source filed them. Calls follow the shape of the dose curve; as a rule, active = well fitted curve in the direction sought with a large enough effect; inconclusive = small, poorly fitted or top-dose-only effect, or another doubt; inactive = no such curve, though single readings can be large; an effect the other way counts as inactive or inconclusive.

Assays:
[1] = Viability qHTS for spleen associated tyrosine kinase inhibitor (SYKi) naive MV4-11 cells (AID 1963823); also: nearly all actives have a fitted effect of over 40% in size; also: potency is read from the fitted curve at half-maximal effect
In short: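 SYK inhibitor-naive MV4-11 cells, 500 per well, exposed to compounds for 72 hr at 37 C, 5% CO2. Viability read as CellTiter-Glo luminescence after 10 min at room temperature.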

[2] = Viability qHTS for spleen associated tyrosine kinase inhibitor (SYKi) drug resistant MV4-11 cells (AID 1963824); also: nearly all actives have a fitted effect of over 35% in size; also: potency is read from the fitted curve at half-maximal effect
In short: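 SYK-inhibitor-resistant MV4-11 AML cells were seeded at 500 per well onto compound and cultured 72 hours (37 °C, 5% CO2). CellTiter-Glo was then added, and after 10 min at room temperature, luminescence gave viability.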

[3] = Cellular viability qHTS for adrenocortical cancer (ACC) cell line NCI-H295R (AID 1963990); also: nearly all actives have a fitted effect of over 60% in size; also: potency is read from the fitted curve at half-maximal effect
In short: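 CellTiter-Glo ATP luminescence, read 48 h after compound addition, measured viability of NCI-H295R adrenocortical cells grown serum-free with ITS. Final concentrations spanned up to 46 uM. Data normalized to DMSO and doxorubicin, fitted for IC50 and maximal response.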

[4] = Quantitative highthroughput screen to assess conditional lethalithy of P12 Ichikawa cells grown in RPMI1640 with dialyzed fetal bovine serum (RPMI+ds) (AID 1963880); details: Potency: P12-Ichikawa viability; also: nearly all actives have a fitted effect of over 35% in size; also: potency is read from the fitted curve at half-maximal effect
In short: (§1)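 Each medium arm—HPLM with 10% dialyzed FBS, or RPMI1640 with 5 mM glucose and 10% untreated or dialyzed FBS—was screened against an 11-point, 3-fold compound titration for 48 h at 37 °C, with CellTiter-Glo luminescence as endpoint.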

[5] = Quantitative highthroughput screen to assess conditional lethalithy of SEM cells grown in RPMI1640 with unreated serum (RPMI+s) (AID 1963883); also: potency is read from the fitted curve at half-maximal effect; nearly all actives have a fitted effect of over 35% in size
In short: as §1

[6] = Quantitative highthroughput screen to assess conditional lethalithy of SEM cells grown in RPMI1640 with dialyzed fetal bovine serum (RPMI+ds) (AID 1963884); also: potency is read from the fitted curve at half-maximal effect; nearly all actives have a fitted effect of over 35% in size
In short: as §1

[7] = Cellular viability qHTS for adrenocortical cancer (ACC) cell line SW-13 (AID 1963989); details: SW-13 ACC cells viability, CellTiter-Glo, 48 h; activity (max response): active compounds read low; also: nearly all actives have a fitted effect of over 65% in size; also: potency is read from the fitted curve at half-maximal effect;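 as to activity (max response): cells grown in serum-free medium with ITS supplement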
In short: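 Viability was read as CellTiter-Glo luminescence after 48 h compound treatment (up to 46 uM final) of SW-13 cells grown serum-free; titration curves were fit with a four-parameter logistic model to give IC50 and efficacy.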

[8] = Quantitative highthroughput screen to assess conditional lethalithy of NOMO1 cells grown in RPMI1640 with dialyzed fetal bovine serum (RPMI+ds) (AID 1963877); also: series mostly up to about 46 µM; nearly all actives have a fitted effect of over 30% in size
In short: as §1

[9] = Quantitative highthroughput screen to assess conditional lethalithy of P12 Ichikawa cells grown in Human Plasma-Like Medium with dialyzed fetal bovine serum (HPLM+ds) (AID 1963879); details: Potency: viability
In short: as §1

[10] = Quantitative highthroughput screen to assess conditional lethalithy of P12 Ichikawa cells grown in RPMI1640 with untreated serum (RPMI+s) (AID 1963881); details: Potency: viability
In short: as §1

CCN(Cc1ccc(Cl)nc1)/C(=C/[N+](=O)[O-])NC
Potency [1]: inactive
Potency [2]: inactive
Potency [3]: inactive

COc1ccc(Cc2nccc3cc(OC)c(OC)cc23)cc1OC
Potency [1]: 6.68 µM (active) and 2.35 µM (active)
Potency [2]: 7.5 µM (active) and 2.95 µM (active)
Potency [3]: inactive

C=C(C)[C@H]1Cc2c(ccc3c2O[C@@H]2COc4cc(OC)c(OC)cc4[C@@H]2C3=O)O1
Potency [1]: 0.0376 µM (active)
Potency [4]: 4.69 µM (active)
Potency [5]: 4.18 µM (active)
Potency [6]: 3.72 µM (active)
Potency [7]: 0.0116 µM (active)
Potency [3]: 0.103 µM (active)

CC(=O)Nc1ccc(OC[C@](C)(O)C(=O)Nc2ccc([N+](=O)[O-])c(C(F)(F)F)c2)cc1
Potency [1]: 16.6 µM (active)
Potency [8]: inactive
Potency [9]: inactive
Potency [4]: inactive
Potency [10]: inactive
activity (max response) [7]: 0.634%
Potency [3]: inactive

COc1cc(C[C@@H](C)N)c(OC)cc1Br
Potency [1]: inactive
activity (max response) [7]: -7.05%

CCO[C@H]1O[C@@H]2OC3(C)CC[C@H]4[C@H](C)CC[C@@H]([C@H]1C)[C@@]24OO3
Potency [1]: 4.22 µM (active)
Potency [2]: 2.99 µM (active)
Potency [3]: inactive

Cc1ccc(N=CN(C)C=Nc2ccc(C)cc2C)c(C)c1
Potency [1]: inactive
Potency [2]: inactive
Potency [3]: inactive

COc1cc2c(cc1F)C(c1ccccc1Cl)=Nc1c(n[nH]c1C)N2
Potency [1]: 0.517 µM (active)
Potency [2]: 1.48 µM (active)
activity (max response) [7]: -18.7%
Potency [3]: inactive

C[C@]12CC[C@@H]3c4ccc(OC(=O)N(CCCl)CCCl)cc4CC[C@H]3[C@@H]1CC[C@@H]2O
Potency [1]: inactive
Potency [2]: inactive
Potency [3]: inactive

CC(C)(C)OC(=O)c1ncn2c1[C@@H]1CCCN1C(=O)c1c(Br)cccc1-2
Potency [1]: inactive
activity (max response) [7]: 2.94%
Potency [3]: inactive

CCN(CC)C(=O)N[C@@H]1C=C2c3cccc4[nH]cc(c34)C[C@@H]2N(C)C1
Potency [1]: inactive
activity (max response) [7]: 5.3%
Potency [3]: inactive

C#CC(O)(C=CCl)CC (configuration not stated)
Potency [1]: inactive
Potency [3]: inactive

CO[C@]12CC[C@@]3(C[C@@H]1[C@](C)(O)C(C)(C)C)[C@@H]1Cc4ccc(O)c5c4[C@@]3(CCN1CC1CC1)[C@H]2O5
Potency [1]: 21.5 µM (active)
Potency [7]: 6.31 µM (active)
Potency [3]: 3.98 µM (active)

CN1C(=O)[C@@H](NC(=O)[C@H](CCC(F)(F)F)[C@H](CCC(F)(F)F)C(N)=O)N=C(c2ccccc2)c2ccccc21
Potency [1]: inactive
activity (max response) [7]: -2.32%
Potency [3]: inactive

O=c1[nH]c2cc(Cl)ccc2n1C1CCNCC1
Potency [1]: inactive
activity (max response) [7]: 8.8%
Potency [3]: inactive

OCCCBr
Potency [1]: inactive
activity (max response) [7]: 0.205%
Potency [3]: inactive

COc1cccc2c1C(=O)c1c(O)c3c(c(O)c1C2=O)C[C@@](O)(C(=O)CO)CC3OC1CC(N2CCOC(OC)C2)C(O)C(C)O1 (some centres not stated)
Potency [1]: 0.0027 µM (active)
Potency [7]: 0.1 µM (active)
Potency [3]: 0.0501 µM (active)

O=C(O)CNC(=O)C1C(=O)N(C2CCCCC2)C(=O)N(C2CCCCC2)C1=O
Potency [1]: inactive
activity (max response) [7]: -10.4%
Potency [3]: inactive

C[C@]12CCC(=O)C=C1CC[C@@H]1[C@@H]2CC[C@]2(C)C(=O)CC[C@@H]12
Potency [1]: inactive
activity (max response) [7]: -7.18%
Potency [3]: inactive

CC(C)C(Br)C(=O)NC(N)=O (configuration not stated)
Potency [1]: inactive
activity (max response) [7]: -7.38%
Potency [3]: inactive

Clc1cccc(N2CCNCC2)c1
Potency [1]: inactive
activity (max response) [7]: 2.07%
Potency [3]: inactive

CCOP(=S)(OCC)O/N=C(\C#N)c1ccccc1
Potency [1]: inactive
activity (max response) [7]: 0.816%
Potency [3]: inactive

CCOC(=O)CC(SP(=S)(OC)OC)C(=O)OCC (configuration not stated)
Potency [1]: inactive
activity (max response) [7]: 13.7% and 6.35%
Potency [3]: inactive

CN1CCC(N(Cc2ccccc2)c2ccccc2)CC1
Potency [1]: inactive
Potency [3]: inactive

CC(C)(O)C(Cl)(Cl)Cl
Potency [1]: inactive
Potency [3]: inactive

CC(C)(N)Cc1ccccc1Cl
Potency [1]: inactive
activity (max response) [7]: 5.36%
Potency [3]: inactive

C=CCC1([C@H](C)CCC)C(=O)NC(=O)NC1=O
Potency [1]: inactive
activity (max response) [7]: -3.9%
Potency [3]: inactive

CCCCCCCCCCCC[N+](C)(C)CCOc1ccccc1
Potency [1]: 2.66 µM (active)
Potency [7]: 5.17 µM (active)
Potency [3]: 23.1 µM (active)

C[N+](C)(C)CCOC(=O)C(O)(c1ccccc1)c1ccccc1
Potency [1]: inactive
activity (max response) [7]: -5.79%
Potency [3]: inactive

O=C(O)c1ccc2[nH]cc(CCCCN3CC=C(c4ccccc4)CC3)c2c1
Potency [1]: 9.44 µM (active)
activity (max response) [7]: -1.83%
Potency [3]: inactive

C[N+]1(CCC(C(N)=O)(c2ccccc2)c2ccccc2)CCCCC1
Potency [1]: inactive
activity (max response) [7]: 8.34%
Potency [3]: inactive
